# Inconclusive results are not listed. Values without a mark were called inactive. Calls follow the shape of the full dose curve.
# Assay: qHTS assay to identify small molecule agonists of the AP-1 signaling pathway (AID 1159526)
# Conditions: ME-180 (cervical carcinoma) AP-1-bla reporter, beta-lactamase FRET ratio, 5 h; series mostly up to 76.8 µM; activation: at the top concentration
# % is scaled to controls: 0 for no effect and ±100 for the full control effect.
row,SMILES,activation
1,C#CC(C)N(C)C(=O)Nc1ccc(Cl)cc1 (configuration not stated),-0.31%
2,CC(C)(C)OC(=O)c1ccc(O)cc1,-0.979%
3,CCN(C)C(=O)Oc1cccc([C@H](C)N(C)C)c1,-4.01% [at 35.3 µM]
4,CC(=O)c1ccc2c(c1)Cc1ccccc1-2,-0.745%
5,CCN1CCc2nc(N)oc2CC1,-0.655% [at 35.3 µM]
6,COc1nccnc1NS(=O)(=O)c1ccc(N)cc1,-3.19% [at 35.3 µM]
7,BrCCCCCBr,-0.456%
8,c1ccc2c(c1)ccc1c3ccccc3ccc21,-0.685% [at 35.3 µM]
9,CCC(C=O)CC,-8.95%
10,CN(CCOc1ccc(NS(C)(=O)=O)cc1)CCc1ccc(NS(C)(=O)=O)cc1,-5.17% [at 35.3 µM]
11,O=C1c2ccccc2C(=O)N1CCl,-0.924%
12,CN(C)CCOCCO,-1.11%
13,CCOC(=O)CC(=O)c1ccccc1,0.0162%
14,O=C(O)c1ccc(Cl)cc1Cl,-2.26%
15,CN(C)c1ccc(C=O)cc1,-1.7%
16,CCOc1cc(NC(C)=O)ccc1C(=O)OC,-1.09% [at 35.3 µM]
17,CC(=C(CCOC(=O)C(C)C)SSC(CCOC(=O)C(C)C)=C(C)N(C=O)Cc1cnc(C)nc1N)N(C=O)Cc1cnc(C)nc1N,-3.4% [at 35.3 µM]
18,C[C@@H](Oc1ccc(CNC(=O)c2cccnc2Oc2ccc3c(c2)OCO3)c(F)c1)C(=O)O,10.9%
19,O=C(NCCN1CCOCC1)c1ccc(Cl)cc1,-1.95% [at 35.3 µM]

row,SMILES,activation
1,N[C@@H](COP(=O)(O)O)C(=O)O,-0.856% [at 15.8 µM]
2,COCCOCCOCCOCCO,2.47%
3,CCCCCCCC/C=C\CCCCCCCC(=O)OCCCC,-1.59% [at 15.8 µM]
4,Cc1ccsc1/C=C/C1=NCCCN1C,-0.146% [at 35.3 µM]
5,CNC(=O)[C@H]1O[C@@H](n2cnc3c(NCc4cc(Cl)ccc4OCc4cc(C)no4)ncnc32)[C@H](O)[C@@H]1N,0.0371%
6,O=C(O)CCSSCCC(=O)O,-3.77%
7,COc1ccc(-c2cc(=O)c3c(O)cc(O[C@@H]4O[C@H](CO[C@@H]5O[C@@H](C)[C@H](O)[C@@H](O)[C@H]5O)[C@@H](O)[C@H](O)[C@H]4O)cc3o2)cc1O,-1.01% [at 35.3 µM]
8,NNc1nnc(NN)c2ccccc12,2.49% [at 35.3 µM]
9,O=C(CS(=O)Cc1ccco1)NC/C=C\COc1cc(CN2CCCCC2)ccn1 (configuration not stated),-0.225% [at 35.3 µM]
10,COc1cc(N)ccc1C,8.77%
11,COc1ccc(S(=O)(=O)N2c3ccc(Cl)cc3[C@@](O)(c3ccccc3Cl)[C@H]2C(=O)N2CCC[C@@H]2C(N)=O)cc1OC,-5.61% [at 35.3 µM]
12,Cc1ccc2c(c1)OCC(=O)CO2,-1.1%
13,Cc1nc2n(c(=O)c1CCN1CCC(c3noc4cc(F)ccc34)CC1)CCC[C@H]2O,6.23% [at 15.8 µM]
14,CC(CN)CC(C)(C)CCN (configuration not stated),7.08% [at 200 µM]
15,COC(=O)c1ccccc1C(=O)c1ccc(OCCN2CCCCC2)cc1,2.02% [at 35.3 µM]
16,Nc1nnc(-c2cccc(Cl)c2Cl)c(N)n1,2.66% [at 35.3 µM]
17,O=C1c2ccccc2C(=O)C1c1ccccc1,-2.32% [at 35.3 µM]
18,CCCCOC(=O)c1ccccc1,0.417%

# Source: PubChem BioAssay (Tox21)
